Assay results taken from PubChem BioAssay (NCI).
The panel holds about 79,000 compounds, 15% with a hit somewhere; the sample as a whole holds those more often. Calls of active or inactive are those of the source. Cut-off read from the data, not from the text of the source: active = growth inhibition above about 70%; inactive = the rest.

Experiments:
[1] = NCI Yeast Anticancer Drug Screen. Data for the mlh1 strain (AID 171);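 note: 0% = growth of vehicle-treated control cultures of the same strain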; details: S. cerevisiae mlh1 strain growth inhibition, stronger effect = higher value
In short: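 Growth of the mutant yeast strain after compound exposure, expressed as inhibition relative to vehicle-only controls.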

[2] = NCI Yeast Anticancer Drug Screen. Data for the sgs1 strain (AID 173);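 note: 0% = growth of vehicle-only control cultures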; details: S. cerevisiae sgs1 mutant, stronger effect = higher value
In short: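 Growth of a yeast strain bearing a defined genetic alteration is measured after compound treatment. Inhibition is expressed relative to vehicle-only controls.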

[3] = NCI Yeast Anticancer Drug Screen. Data for the mlh1 rad18 strain (AID 175); details: S. cerevisiae mlh1 rad18 strain growth inhibition, stronger effect = higher value
In short: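 Read-out is yeast growth inhibition, calculated against vehicle-only controls. The compound was applied to a strain engineered with DNA damage repair alterations.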

[4] = NCI Yeast Anticancer Drug Screen. Data for the rad18 strain (AID 177); details: S. cerevisiae rad18 mutant growth inhibition, stronger effect = higher value
In short: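 Growth of the mutant yeast strain after compound exposure, normalised to vehicle-only cultures.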

[5] = NCI Yeast Anticancer Drug Screen. Data for the rad52 strain (AID 147);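 note: 0% = growth of vehicle-treated control cultures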; details: S. cerevisiae rad52 mutant growth inhibition, stronger effect = higher value
In short: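 Compounds are applied to a genetically defined yeast strain lacking normal DNA damage repair, and inhibition of growth is expressed relative to cultures given vehicle only.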

[6] = NCI Yeast Anticancer Drug Screen. Data for the wt1 strain (AID 149);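 note: 0% = growth of vehicle-treated wt1 cultures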; details: S. cerevisiae wt1 strain (SPY 50644) growth inhibition, stronger effect = higher value
In short: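 Using yeast strain wt1, compound-induced growth inhibition was determined against vehicle-treated cultures.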

[7] = NCI Yeast Anticancer Drug Screen. Data for the mgt1 strain (AID 153); details: S. cerevisiae mgt1 mutant growth inhibition, stronger effect = higher value
In short: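 Strain: mgt1 yeast, one of a set carrying defined DNA damage repair or cell cycle control alterations. Compound-treated growth compared with vehicle.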

[8] = NCI Yeast Anticancer Drug Screen. Data for the rad50 strain (AID 155);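 note: 0% = growth of vehicle-only cultures of the same strain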; details: S. cerevisiae rad50 strain growth inhibition, stronger effect = higher value
In short: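 Relative growth inhibition (compound vs vehicle) was measured in yeast with a defined repair-gene alteration.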

[9] = NCI Yeast Anticancer Drug Screen. Data for the mec2-1 strain (AID 157); details: S. cerevisiae mec2-1 strain, stronger effect = higher value
In short: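 Strain: mec2-1 (DNA repair/cell cycle alteration). Compound exposure, then growth measured; inhibition expressed relative to vehicle.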

[10] = NCI Yeast Anticancer Drug Screen. Data for the rad14 strain (AID 159);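 note: 0% = growth of vehicle-treated control cultures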; details: S. cerevisiae rad14 strain growth inhibition, stronger effect = higher value
In short: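 Screen for anticancer potential: a yeast strain altered in DNA damage repair is grown with compound, and reduced growth is quantified against vehicle controls.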

[11] = NCI Yeast Anticancer Drug Screen. Data for the sgs1 mgt1 strain (AID 161);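 note: 0% = growth of cultures given vehicle only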; details: S. cerevisiae sgs1 mgt1 strain, stronger effect = higher value
In short: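 Mutant yeast exposed to compound; growth scored against vehicle-only wells.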

[12] = NCI Yeast Anticancer Drug Screen. Data for the CLN2oe strain (AID 163);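 note: 0% = growth of vehicle-only control cultures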; details: S. cerevisiae CLN2oe strain, stronger effect = higher value
In short: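 Growth of a genetically modified yeast strain is measured after compound exposure and compared with cultures given vehicle alone.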

[13] = NCI Yeast Anticancer Drug Screen. Data for the cln2 rad14 strain (AID 165);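 note: 0% = growth equal to vehicle treated cultures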; details: S. cerevisiae cln2 rad14 strain, stronger effect = higher value
In short: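 Compounds are applied to the cln2 rad14 yeast strain, and growth is then compared with that of vehicle-treated cultures to give inhibition.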

[14] = NCI Yeast Anticancer Drug Screen. Data for the bub3 strain (AID 167); details: S. cerevisiae bub3 mutant strain, stronger effect = higher value
In short: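 Screening used yeast with an engineered genetic alteration affecting cell cycle control. Compound-exposed cultures were compared with vehicle cultures, and reduced growth was taken as inhibition.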

[15] = NCI Yeast Anticancer Drug Screen. Data for the wt2 strain (AID 169);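 note: 0% = growth of vehicle-treated yeast cultures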; details: S. cerevisiae wt2 strain growth inhibition, stronger effect = higher value
In short: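 This strain belongs to a panel of yeast strains with defined genetic alterations in DNA damage repair or cell cycle control. Compounds are applied, and growth inhibition is measured against vehicle-treated cultures.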

[16] = NCI Yeast Anticancer Drug Screen. Data for the rad50EPP+ strain (AID 151);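 note: 0% = growth of vehicle-treated control cultures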; details: S. cerevisiae rad50 mutant strain, stronger effect = higher value
In short: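 Compounds were applied to the rad50EPP+ yeast strain, which bears a defined DNA repair alteration, and growth inhibition was determined relative to vehicle-treated cultures.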

[17] = at 5.0 µM (retest, dose inferred, filed as 0.5)
[18] = at 50.0 µM (retest, dose inferred, filed as 5.0)

Measured: growth inhibition

CC(=O)/C=C/c1cc([N+](=O)[O-])ccc1O
inactive: [1]; at 1.2 µM -6% | [1]; at 3.7 µM 3% | [1]; at 11.0 µM 33% | [2]; at 1.2 µM -28% | [2]; at 3.7 µM -24% | [2]; at 11.0 µM 9% | [3]; [17] 24% | [4]; at 1.2 µM -51% | [4]; at 3.7 µM -47% | [4]; at 11.0 µM -23%
active: [1]; at 33.0 µM 98% | [1]; at 100.0 µM 99% | [2]; at 33.0 µM 94% | [2]; at 100.0 µM 98% | [3]; [18] 97% | [3]; at 50.0 µM 85.1% | [4]; at 33.0 µM 74% | [4]; at 100.0 µM 97%

CC1=NN(C(=O)c2ccccc2O)C(=O)/C1=C/c1ccco1
active: [5]; at 11.0 µM 76% | [5]; at 33.0 µM 92% | [5]; at 100.0 µM 96% | [6]; at 11.0 µM 70% | [6]; at 33.0 µM 90% | [6]; at 100.0 µM 95% | [7]; at 33.0 µM 88% | [7]; at 100.0 µM 96% | [8]; at 33.0 µM 89% | [8]; [18] 89% | [8]; at 50.0 µM 87.5% | [8]; at 100.0 µM 95% | [9]; at 11.0 µM 75% | [9]; at 33.0 µM 91% | [9]; [18] 93% | [9]; at 50.0 µM 87.2% | [9]; at 100.0 µM 96% | [10]; at 33.0 µM 89% | [10]; at 100.0 µM 96% | [11]; [18] 90% | [11]; at 50.0 µM 87.3% | [12]; at 11.0 µM 81% | [12]; at 33.0 µM 91% | [12]; at 100.0 µM 95% | [13]; [18] 90% | [13]; at 50.0 µM 83.5% | [14]; at 11.0 µM 91% | [14]; at 33.0 µM 95% | [14]; [18] 94% | [14]; at 50.0 µM 87% | [14]; at 100.0 µM 97% | [15]; at 11.0 µM 80% | [15]; at 33.0 µM 92% | [15]; at 100.0 µM 96% | [1]; at 11.0 µM 71% | [1]; at 33.0 µM 89% | [1]; at 100.0 µM 96% | [2]; at 33.0 µM 85% | [2]; at 100.0 µM 92% | [3]; [18] 94% | [3]; at 50.0 µM 82.5% | [4]; at 33.0 µM 86% | [4]; at 100.0 µM 94%
inactive: [5]; at 1.2 µM 1% | [5]; at 3.7 µM 16% | [6]; at 1.2 µM 21% | [6]; at 3.7 µM 30% | [7]; at 1.2 µM -5% | [7]; at 3.7 µM 27% | [7]; at 11.0 µM 65% | [8]; at 1.2 µM -3% | [8]; at 3.7 µM 17% | [8]; [17] 11% | [8]; at 11.0 µM 64% | [9]; at 1.2 µM -4% | [9]; at 3.7 µM 2% | [9]; [17] 19% | [10]; at 1.2 µM -1% | [10]; at 3.7 µM 15% | [10]; at 11.0 µM 69% | [11]; [17] 2% | [12]; at 1.2 µM 6% | [12]; at 3.7 µM 7% | [13]; [17] 28% | [14]; at 1.2 µM 40% | [14]; at 3.7 µM 52% | [14]; [17] 43% | [15]; at 1.2 µM 11% | [15]; at 3.7 µM 31% | [1]; at 1.2 µM 12% | [1]; at 3.7 µM 32% | [2]; at 1.2 µM 7% | [2]; at 3.7 µM 44% | [2]; at 11.0 µM 67% | [3]; [17] 27% | [4]; at 1.2 µM 0% | [4]; at 3.7 µM 17% | [4]; at 11.0 µM 48%

O=C(Cc1ccccc1)NNc1nc(NNC(=O)c2ccncc2)nc(Nc2ccc([N+](=O)[O-])cc2)n1
inactive: [5]; at 1.2 µM 23% | [5]; at 3.7 µM 29% | [5]; at 11.0 µM 68% | [5]; at 33.0 µM 59% | [5]; at 100.0 µM 54% | [16]; at 1.2 µM 4% | [16]; at 3.7 µM 10% | [16]; at 11.0 µM 11% | [16]; at 33.0 µM 11% | [16]; at 100.0 µM -3% | [7]; at 1.2 µM 4% | [7]; at 3.7 µM 13% | [7]; at 11.0 µM 52% | [7]; at 33.0 µM 62% | [7]; at 100.0 µM 56% | [8]; at 1.2 µM 2% | [8]; at 3.7 µM 9% | [8]; [17] 8% | [8]; at 11.0 µM 21% | [8]; at 33.0 µM 25% | [8]; [18] 54% | [8]; at 100.0 µM 21% | [9]; at 1.2 µM 3% | [9]; at 3.7 µM 9% | [9]; [17] 3% | [9]; at 11.0 µM 27% | [9]; at 33.0 µM 34% | [9]; [18] 18% | [9]; at 50.0 µM 47% | [9]; at 100.0 µM 23% | [10]; at 1.2 µM -3% | [10]; at 3.7 µM 2% | [10]; at 11.0 µM 12% | [10]; at 33.0 µM 14% | [10]; at 100.0 µM 11% | [11]; [17] 0% | [11]; [18] 41% | [12]; at 1.2 µM -8% | [12]; at 3.7 µM -4% | [12]; at 11.0 µM 8% | [12]; at 33.0 µM 11% | [12]; at 100.0 µM 7% | [13]; [17] 42% | [13]; [18] 3% | [13]; at 50.0 µM 64.3% | [14]; at 1.2 µM -2% | [14]; at 3.7 µM -4% | [14]; [17] 6% | [14]; at 11.0 µM 11% | [14]; at 33.0 µM 17% | [14]; [18] 40% | [14]; at 100.0 µM 15% | [15]; at 1.2 µM -3% | [15]; at 3.7 µM 10% | [15]; at 11.0 µM 41% | [15]; at 33.0 µM 57% | [15]; at 100.0 µM 61% | [2]; at 1.2 µM 10% | [2]; at 3.7 µM 32% | [2]; at 11.0 µM 63% | [2]; at 33.0 µM 69% | [2]; at 100.0 µM 64% | [3]; [17] 7% | [3]; [18] 36% | [4]; at 1.2 µM 9% | [4]; at 3.7 µM 26% | [4]; at 11.0 µM 50% | [4]; at 33.0 µM 57% | [4]; at 100.0 µM 49%
active: [8]; at 50.0 µM 71.5% | [11]; at 50.0 µM 87.3% | [14]; at 50.0 µM 77.7% | [3]; at 50.0 µM 86.2%
